Counter-ions that a name gives are not always drawn.
Each compound was assayed on Klebsiella aerogenes DSM 30053 (assay: fold change of Histamine concentration vs plate DMSO controls (fold change (ratio)); higher = more amine produced, active = hit call of the paper (significant change in both replicates, either direction)). Conditions: incubation time: 27 h, anaerobic, 37 °C;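 for the amine columns active = adjusted P below 0.05 in both replicates with a change the same way and a mean fold change under 0.8 or over 1.25; inactive = the rest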.
Outline: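 Amine values are fold changes relative to DMSO-only wells on the same plate. They derive from 27 h, 37 °C anaerobic mGAM cultures of four gut bacterial strains in 80 µL wells, dosed at 20 µM final, or 50 µM final for sweeteners. Extraction of the whole culture, LC–triple-quadrupole MS in dynamic MRM mode, external calibration curves and within-batch drift correction were used, with 2 biological replicates averaged.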

Fold change of Histamine concentration, inactive:
CC(C)(C)NC[C@H](O)c1ccc(O)c(CO)c1 [Levalbuterol hydrochloride] (20 µM) 0.991
C[N+]1(CCCCC[N+]2(C)CCCC2)CCCC1 [Pentolinium bitartrate] (20 µM) 1.06
O=C1c2cccc(O)c2C(=O)c2c(O)cccc21 [Danthron] (20 µM) 0.93
O=C(N/N=C/c1ccc([N+](=O)[O-])o1)c1ccc(O)cc1 [Nifuroxazide] (20 µM) 1.01
COC(=O)Nc1nc2cc(Sc3ccccc3)ccc2[nH]1 [Fenbendazole] (20 µM) 1.07
CN(C)CCOC(c1ccccc1)c1ccccc1.Cn1c(=O)c2[nH]c(Cl)nc2n(C)c1=O [Dimenhydrinate] (20 µM) 1.05
CCc1ccc(C(=O)C(C)CN2CCCCC2)cc1 (centres undefined) [Eperisone Hydrochloride] (20 µM) 0.995
CC12CC3CC(C)(C1)CC(N)(C3)C2 [Memantine hydrochloride] (20 µM) 0.989
COc1ccc2[nH]cc(CCNC(C)=O)c2c1 [Melatonin] (20 µM) 0.94
CCC(=O)O[C@]1(C(=O)CCl)[C@@H](C)C[C@H]2[C@@H]3CCC4=CC(=O)C=C[C@]4(C)[C@@]3(F)[C@@H](O)C[C@@]21C [Clobetasol propionate] (20 µM) 0.98
CC[C@@H](CO)NCCN[C@@H](CC)CO [Ethambutol dihydrochloride] (20 µM) 0.958
CC(=O)CC(c1ccc([N+](=O)[O-])cc1)c1c(O)c2ccccc2oc1=O (centres undefined) [Acenocoumarol] (20 µM) 0.909
CCOC1O[C@H]([C@@H](COCc2ccccc2)OCc2ccccc2)[C@H](OCc2ccccc2)[C@H]1O (some centres undefined) [Tribenoside] (20 µM) 1.06
COc1ccc(C[C@@H]2c3cc(OC)c(OC)cc3CC[N@+]2(C)CCC(=O)OCCCCCOC(=O)CC[N@@+]2(C)CCc3cc(OC)c(OC)cc3[C@H]2Cc2ccc(OC)c(OC)c2)cc1OC [Cisatracurium besylate] (20 µM) 0.758
O=C1CN2Cc3c(ccc(Cl)c3Cl)N=C2N1 [Anagrelide] (20 µM) 0.845
Cc1c(C)c2c(c(C)c1O)CCC(C)(C(=O)O)O2 (centres undefined) [Trolox] (20 µM) 1.13
COc1cc(C(=O)NCc2ccc(OCCN(C)C)cc2)cc(OC)c1OC [Trimethobenzamide hydrochloride] (20 µM) 0.877
CC=CC(=O)N(CC)c1ccccc1C [Crotamiton] (20 µM) 1.06
CCOC(=O)C1=C(C)NC(C)=C(C(=O)OCC)C1c1ccccc1/C=C/C(=O)OC(C)(C)C [Lacidipine] (20 µM) 1.13
CCOC(=O)CC(=O)N1CCSC1COc1ccccc1OC (centres undefined) [Moguisteine] (20 µM) 1.02
CC(=O)OCC(=O)NCCCOc1cccc(CN2CCCCC2)c1 [Roxatidine acetate hydrochloride] (20 µM) 0.958
Clc1ccc(C(Cn2ccnc2)OCc2csc3c(Cl)cccc23)c(Cl)c1 (centres undefined) [Sertaconazole nitrate] (20 µM) 0.978
CC[N+](C)(CC)CCOC(=O)C1c2ccccc2Oc2ccccc21 [Methantheline bromide] (20 µM) 1.05
CN1[C@@H]2CC[C@H]1C[C@@H](OC(c1ccccc1)c1ccccc1)C2 [Benztropine mesylate] (20 µM) 1.09
Nc1c(Br)cc(Br)cc1CN[C@H]1CC[C@H](O)CC1 [Ambroxol hydrochloride] (20 µM) 1.03
COCCCC/C(=N\OCCN)c1ccc(C(F)(F)F)cc1 [Fluvoxamine maleate] (20 µM) 0.985
Clc1ccc(COC(Cn2ccnc2)c2ccc(Cl)cc2Cl)c(Cl)c1 (centres undefined) [Miconazole] (20 µM) 0.926
CCCCCCCCCCCCCCCC[N+](C)(C)CCN(Cc1ccc(OC)cc1)c1ncccn1 [Thonzonium bromide] (20 µM) 1.04
CCCN(CCC)C(=O)C(CCC(=O)O)NC(=O)c1ccccc1 (centres undefined) [Proglumide] (20 µM) 0.906
CN(C)CCC(c1ccc(Br)cc1)c1ccccn1 (centres undefined) [Brompheniramine maleate] (20 µM) 0.891
c1coc(CNc2ncnc3[nH]cnc23)c1 [Kinetin] (20 µM) 0.974
C#C[C@]1(O)CC[C@H]2[C@@H]3CCC4=CC(=O)CC[C@@H]4[C@H]3CC[C@@]21C [Norethindrone] (20 µM) 1.11
Oc1ncnc2[nH]ncc12 [Allopurinol] (20 µM) 1.03
COc1ccc(CN(CCN(C)C)c2ccccn2)cc1 [Pyrilamine maleate] (20 µM) 1.02
CC(C)(C#N)c1cc(Cn2cncn2)cc(C(C)(C)C#N)c1 [Anastrozole] (20 µM) 1.02
COC1=CC(=O)C[C@@H](C)[C@]12Oc1c(Cl)c(OC)cc(OC)c1C2=O [Griseofulvin] (20 µM) 1.02
CC(C)(C)NCC(O)COc1cccc2c1CC(O)C(O)C2 (centres undefined) [Nadolol] (20 µM) 0.981
CC1=C(CC(=O)O)c2cc(F)ccc2/C1=C\c1ccc([S+](C)[O-])cc1 (centres undefined) [Sulindac] (20 µM) 0.931
O=C1NCN(c2ccccc2)C12CCN(CCCC(c1ccc(F)cc1)c1ccc(F)cc1)CC2 [Fluspirilene] (20 µM) 0.981

— the supplement of paper PMC12494721
